PubChem BioAssay AID1159580 (chemical genetic matrix, 2015)
Screen size: about 5,500 compounds; about 2,000 (36%) were called active. Not shown: some 18% with an inconclusive outcome. No stated cut-off is given here; in the data, active means normalized growth mostly below about 0.91 (no sharp cut-off); inconclusive means no clear call, values can overlap the other calls; inactive means mostly above about 0.92. The list shows a part of the results.

Experiment: chemical genetic growth profiling, strain panel (AID 1159580);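 further: tested at 20 µM; growth read once vehicle control cultures reached saturation at 30 °C; 1 = growth at the plate median or of vehicle wells; lower values mean less growth of the strain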
Settings: growth OD

Measured: normalized growth

c1ccc([C@H]2CN3CCSC3=N2)cc1
inactive: S. cerevisiae deletion strains, locus YJR075W, strain HOC1, active compounds read low 1.01 | S. cerevisiae deletion strains, locus YKL009W, strain mrt4, active compounds read low 1.01 | S. cerevisiae deletion strains, locus YKL068W, active compounds read low 1.01 | S. cerevisiae deletion strains, locus YKL085W, strain MDH1 (second series), active compounds read low 0.999 | S. cerevisiae deletion strains, locus YKL085W, strain MDH1, active compounds read low 0.999 | S. cerevisiae deletion strains, locus YKL160W, strain elf1, active compounds read low 1.01 | S. cerevisiae deletion strains, locus YKL190W, strain CNB1, active compounds read low 0.998 | S. cerevisiae deletion strains, locus YKR001C, strain vps1, active compounds read low 1 | S. cerevisiae deletion strains, locus YKR026C, strain gcn3, active compounds read low 1.02 | S. cerevisiae deletion strains, locus YKR091W, strain srl3, active compounds read low 0.993 | S. cerevisiae deletion strains, locus YLL001W, strain dnm1, active compounds read low 0.99 | S. cerevisiae deletion strains, locus YLL026W, active compounds read low 1.01 | S. cerevisiae deletion strains, locus YLL041C, strain sdh2, active compounds read low 1.01 | S. cerevisiae deletion strains, locus YLR027C, strain aat2, active compounds read low 0.99 | S. cerevisiae deletion strains, locus YLR039C, strain RIC1, active compounds read low 1.02 | S. cerevisiae deletion strains, locus YLR058C, strain SHM2, active compounds read low 1.01 | S. cerevisiae deletion strains, locus YLR102C, strain apc9, active compounds read low 1 | S. cerevisiae deletion strains, locus YLR113W, strain HOG1, active compounds read low 1.08 | S. cerevisiae deletion strains, locus YLR221C, strain rsa3, active compounds read low 0.979 | S. cerevisiae deletion strains, locus YLR258W, strain gsy2, active compounds read low 1.02 | S. cerevisiae deletion strains, locus YLR262C, strain YPT6 (second series), active compounds read low 0.999 | S. cerevisiae deletion strains, locus YLR262C, strain YPT6, active compounds read low 0.992 | S. cerevisiae deletion strains, locus YLR268W, strain sec22, active compounds read low 0.993 | S. cerevisiae deletion strains, locus YLR320W, strain mms22, active compounds read low 0.988 | S. cerevisiae deletion strains, locus YLR330W, strain CHS5, active compounds read low 1.01 | S. cerevisiae deletion strains, locus YLR342W, strain FKS1 (second series), active compounds read low 1.02 | S. cerevisiae deletion strains, locus YLR342W, strain FKS1, active compounds read low 1.01 | S. cerevisiae deletion strains, locus YLR357W, strain rsc2, active compounds read low 1.03 | S. cerevisiae deletion strains, locus YLR370C, strain arc18, active compounds read low 0.999 | S. cerevisiae deletion strains, locus YLR371W, strain rom2, active compounds read low 1.01 | S. cerevisiae deletion strains, locus YLR384C, strain iki3, active compounds read low 1.01 | S. cerevisiae deletion strains, locus YLR418C, strain cdc73, active compounds read low 0.984 | S. cerevisiae deletion strains, locus YML016C, strain PPZ1, active compounds read low 1 | S. cerevisiae deletion strains, locus YML032C, strain rad52, active compounds read low 1.02 | S. cerevisiae deletion strains, locus YML120C, strain ndi1, active compounds read low 0.988 | S. cerevisiae deletion strains, locus YML124C, strain tub3, active compounds read low 1 | S. cerevisiae deletion strains, locus YMR058W, strain fet3, active compounds read low 1 | S. cerevisiae deletion strains, locus YMR078C, strain ctf18, active compounds read low 0.996 | S. cerevisiae deletion strains, locus YMR125W, strain sto1, active compounds read low 1.01 | S. cerevisiae deletion strains, locus YMR129W, active compounds read low 0.996 | S. cerevisiae deletion strains, locus YMR205C, strain PFK2, active compounds read low 1.02 | S. cerevisiae deletion strains, locus YMR223W, strain ubp8, active compounds read low 1.01 | S. cerevisiae deletion strains, locus YMR231W, strain pep5, active compounds read low 1 | S. cerevisiae deletion strains, locus YMR263W, strain SAP30, active compounds read low 1 | S. cerevisiae deletion strains, locus YMR307W, strain GAS1, active compounds read low 1.03 | S. cerevisiae deletion strains, locus YNL067W, strain RPL9B, active compounds read low 1 | S. cerevisiae deletion strains, locus YNL071W, strain lat1, active compounds read low 1.04 | S. cerevisiae deletion strains, locus YNL128W, strain TEP1, active compounds read low 1.01 | S. cerevisiae deletion strains, locus YNL153C, strain GIM3, active compounds read low 0.988 | S. cerevisiae deletion strains, locus YNL183C, strain NPR1, active compounds read low 0.983 | S. cerevisiae deletion strains, locus YNL209W, strain ssb2, active compounds read low 0.984 | S. cerevisiae deletion strains, locus YNL233W, strain BNI4, active compounds read low 1.01 | S. cerevisiae deletion strains, locus YNL248C, strain rpa49, active compounds read low 1 | S. cerevisiae deletion strains, locus YNL250W, strain rad50, active compounds read low 1.01 | S. cerevisiae deletion strains, locus YNL271C, strain bni1, active compounds read low 1.01 | S. cerevisiae deletion strains, locus YNL298W, strain CLA4, active compounds read low 1 | S. cerevisiae deletion strains, locus YNL307C, strain MCK1, active compounds read low 1.02 | S. cerevisiae deletion strains, locus YNL322C, strain KRE1 (second series), active compounds read low 0.979 | S. cerevisiae deletion strains, locus YNL322C, strain KRE1, active compounds read low 1 | S. cerevisiae deletion strains, locus YNR049C, strain mso1, active compounds read low 0.994 | S. cerevisiae deletion strains, locus YNR052C, strain pop2, active compounds read low 1.01 | S. cerevisiae deletion strains, locus YOL006C, strain TOP1, active compounds read low 1.02 | S. cerevisiae deletion strains, locus YOL012C, strain htz1 1.06 | S. cerevisiae deletion strains, locus YOL147C, strain pex11, active compounds read low 1 | S. cerevisiae deletion strains, locus YOR001W, strain rrp6, active compounds read low 0.961 | S. cerevisiae deletion strains, locus YOR061W, strain CKA2, active compounds read low 1 | S. cerevisiae deletion strains, locus YOR069W, strain VPS5, active compounds read low 0.995 | S. cerevisiae deletion strains, locus YOR070C, strain gyp1, active compounds read low 1.01 | S. cerevisiae deletion strains, locus YOR080W, strain dia2, active compounds read low 0.994 | S. cerevisiae deletion strains, locus YOR083W, strain WHI5, active compounds read low 0.995 | S. cerevisiae deletion strains, locus YOR106W, strain vam3, active compounds read low 1.02 | S. cerevisiae deletion strains, locus YOR136W, strain idh2, active compounds read low 0.997 | S. cerevisiae deletion strains, locus YOR144C, strain elg1, active compounds read low 1 | S. cerevisiae deletion strains, locus YOR184W, strain ser1, active compounds read low 1.02 | S. cerevisiae deletion strains, locus YOR231W, strain MKK1, active compounds read low 1.05 | S. cerevisiae deletion strains, locus YOR265W, strain rbl2, active compounds read low 1 | S. cerevisiae deletion strains, locus YOR270C, strain vph1, active compounds read low 1.02 | S. cerevisiae deletion strains, locus YOR290C, strain snf2, active compounds read low 1.01 | S. cerevisiae deletion strains, locus YOR316C, strain cot1, active compounds read low 1.01 | S. cerevisiae deletion strains, locus YPL051W, strain arl3, active compounds read low 1.01 | S. cerevisiae deletion strains, locus YPL055C, strain LGE1, active compounds read low 0.98 | S. cerevisiae deletion strains, locus YPL078C, strain atp4, active compounds read low 1.02 | S. cerevisiae deletion strains, locus YPL106C, strain sse1, active compounds read low 0.999 | S. cerevisiae deletion strains, locus YPL240C, strain hsp82, active compounds read low 1 | S. cerevisiae deletion strains, locus YPL241C, strain CIN2, active compounds read low 1.01 | S. cerevisiae deletion strains, locus YPL256C, strain CLN2, active compounds read low 1.04 | S. cerevisiae deletion strains, locus YPR119W, strain clb2, active compounds read low 1 | S. cerevisiae deletion strains, locus YPR141C, strain kar3, active compounds read low 0.999 | S. cerevisiae deletion strains, locus YPR163C, strain tif3, active compounds read low 1 | S. cerevisiae deletion strains, locus YPR167C, strain met16, active compounds read low 0.998 | S. cerevisiae deletion strains, strain wtn01, active compounds read low 0.997 | S. cerevisiae strains, strain wild type, active compounds read low 1
